# Results filed as inconclusive are left out. Where a call stands in place of a potency, no number is given. Where a structure was tested more than once in an assay, its records may differ in their call. The source made the active and inactive calls. Unless noted, the call rests on the fitted dose curve.
# How the values were obtained:
# [1] = Nuclear factor erythroid 2-related factor 2/antioxidant responsive element (Nrf2/ARE) small molecule agonists: qHTS cell viability counter screen in human keratinocytes (AID 1919968; active means well fitted curve in the direction sought with a large enough effect in the repeat runs; an effect the other way counts as inactive or inconclusive; further: nearly all actives have a fitted effect of over 55% in size; further: potency means the concentration at half of the fitted maximal effect)
# How it was run: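 Viability counter-screen: KeratinoSens reporter cells, DMSO-delivered compounds, 23 h at 37 C, CellTiter-Fluor fluorescence.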
# [2] = Nuclear factor erythroid 2-related factor 2/antioxidant responsive element (Nrf2/ARE) small molecule agonists: luciferase reporter gene qHTS assay in human keratinocytes (AID 1919969); further: nearly all actives have a fitted effect of over 35% in size; further: potency means the concentration at half of the fitted maximal effect
# [3] = target: KiSS-1 receptor (Homo sapiens) (UniProt Q969F8); assay: Human kisspeptin (KISS1R) small molecule agonists, calcium flux assay in KISS1R-HEK293 cells (AID 1920064; active means well fitted curve in the direction sought with a large enough effect in the repeat runs; an effect the other way counts as inactive or inconclusive)
# Chain of KiSS-1 receptor (Homo sapiens) (Q969F8 whole entry, looked up): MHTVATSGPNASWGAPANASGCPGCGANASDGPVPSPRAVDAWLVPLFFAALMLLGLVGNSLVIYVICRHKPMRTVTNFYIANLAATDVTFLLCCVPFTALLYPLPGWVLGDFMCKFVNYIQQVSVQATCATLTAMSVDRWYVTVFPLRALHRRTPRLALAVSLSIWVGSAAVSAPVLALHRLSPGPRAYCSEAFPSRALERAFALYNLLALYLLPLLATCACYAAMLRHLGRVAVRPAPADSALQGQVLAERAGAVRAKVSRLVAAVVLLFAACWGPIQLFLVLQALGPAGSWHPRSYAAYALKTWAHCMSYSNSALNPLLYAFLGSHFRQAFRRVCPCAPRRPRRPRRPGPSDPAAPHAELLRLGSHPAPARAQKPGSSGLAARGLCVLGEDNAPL
# How it was run: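 Intracellular calcium mobilization in KISS1R-HEK293 cells was recorded by fluorescence (Ex/Em 480/540) for 3 min following compound addition to cells pre-loaded 1 h with calcium dye.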
# [4] = G protein-coupled receptor (GPCR) small molecule agonists, calcium flux assay: HEK293 wild type cell line counter screen (AID 1920065)
# How it was run: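 In this agonist-mode screen, ATP is the positive control and DMSO the vehicle. Cells grow 18 h before a 1 h dye incubation at 37 C; signal is taken at Ex/Em 480/540 over 3 min.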
# [5] = p53 small molecule agonists, cell-based qHTS assay with human liver microsomes (AID 1963577);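 further: p53 response element beta-lactamase reporter cells with liver microsomes plus NADPH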
# How it was run: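 p53RE-bla cells; 5 h settle, 37 C/5% CO2; cpd + HLM 0.5 mg/mL + NADPH 0.5 mg/mL (final); 16 h 37 C; LiveBLAzer 2 h RT dark; fluorescence readout.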
# [6] = p53 small molecule agonists, cell-based qHTS assay with rat liver microsomes (AID 1963578)
# How it was run: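 Rat liver microsome activation: microsomes 0.5 mg/mL, NADPH 0.5 mg/mL final; p53RE-bla cells, 16 h 37 C; LiveBLAzer readout, 2 h RT dark.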
# [7] = p53 small molecule agonists, cell-based qHTS assay with rat liver microsomes: qHTS cell viability counter screen (AID 1963580); further: nearly all actives have a fitted effect of over 45% in size
# How it was run: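 p53RE-bla HCT-116 cells were exposed 16 h at 37 C to compounds with rat liver microsomes (0.5 mg/mL) and NADPH (0.5 mg/mL). Viability was measured in the same wells as ATP content by CellTiter-Glo luminescence.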
# [8] = p53 small molecule agonists, cell-based qHTS assay (AID 1963582; active means well fitted activation curve with a large enough effect in the signal ratio in the repeat runs, not every such curve was filed as active; the % refers to the signal ratio)
# How it was run: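 Agonist activity was scored from beta-lactamase FRET fluorescence in p53RE-bla cells treated 16 h at 37 C with compounds in DMSO, substrate incubation being 2 h at room temperature.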
# [9] = target: 5-hydroxytryptamine receptor 2A (Homo sapiens) (UniProt P28223); assay: 5-hydroxytryptamine receptor 2A (HTR2A) small molecule antagonists, cell-based qHTS assay (AID 1963586); further: nearly all actives have a fitted effect of over 45% in size
# Chain of 5-hydroxytryptamine receptor 2A (Homo sapiens) (P28223 whole entry, looked up): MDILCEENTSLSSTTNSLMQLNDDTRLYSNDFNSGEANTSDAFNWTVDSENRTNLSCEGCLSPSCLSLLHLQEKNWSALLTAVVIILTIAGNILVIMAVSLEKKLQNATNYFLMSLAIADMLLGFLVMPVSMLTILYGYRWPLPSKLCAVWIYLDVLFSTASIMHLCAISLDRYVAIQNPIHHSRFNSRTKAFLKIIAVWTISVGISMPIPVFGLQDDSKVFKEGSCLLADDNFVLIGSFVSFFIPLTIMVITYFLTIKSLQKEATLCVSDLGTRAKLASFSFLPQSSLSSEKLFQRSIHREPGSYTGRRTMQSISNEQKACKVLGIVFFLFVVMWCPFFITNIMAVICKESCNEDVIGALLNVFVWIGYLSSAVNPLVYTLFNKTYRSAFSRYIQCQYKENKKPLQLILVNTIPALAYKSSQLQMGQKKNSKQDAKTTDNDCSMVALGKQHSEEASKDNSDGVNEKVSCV
# How it was run: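 Antagonist-mode intracellular calcium assay: DOI (4 nM) added after 5 min compound pre-incubation at room temperature to dye-loaded HTR2A-CHO cells. Fluorescence followed for 3 min, sampled every second.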
# [10] = target: 5-hydroxytryptamine receptor 2A (Homo sapiens) (UniProt P28223); assay: 5-hydroxytryptamine receptor 2A (HTR2A) small molecule agonists, cell-based qHTS assay (AID 1963587); further: nearly all actives have a fitted effect of over 30% in size
# How it was run: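 CHO cells stably expressing human HTR2A, plated 18 h, loaded with calcium dye 1 h at 37 C. Agonist mode: compounds added and intracellular calcium fluorescence recorded kinetically for 2 min at 1 sec intervals.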
# [11] = target: Muscarinic acetylcholine receptor M1 (Homo sapiens) (UniProt P11229); assay: Cholinergic receptor muscarinic 1 (CHRM1) small molecule antagonists, cell-based qHTS assay (AID 1963588); further: nearly all actives have a fitted effect of over 40% in size
# Chain of Muscarinic acetylcholine receptor M1 (Homo sapiens) (P11229 whole entry, looked up): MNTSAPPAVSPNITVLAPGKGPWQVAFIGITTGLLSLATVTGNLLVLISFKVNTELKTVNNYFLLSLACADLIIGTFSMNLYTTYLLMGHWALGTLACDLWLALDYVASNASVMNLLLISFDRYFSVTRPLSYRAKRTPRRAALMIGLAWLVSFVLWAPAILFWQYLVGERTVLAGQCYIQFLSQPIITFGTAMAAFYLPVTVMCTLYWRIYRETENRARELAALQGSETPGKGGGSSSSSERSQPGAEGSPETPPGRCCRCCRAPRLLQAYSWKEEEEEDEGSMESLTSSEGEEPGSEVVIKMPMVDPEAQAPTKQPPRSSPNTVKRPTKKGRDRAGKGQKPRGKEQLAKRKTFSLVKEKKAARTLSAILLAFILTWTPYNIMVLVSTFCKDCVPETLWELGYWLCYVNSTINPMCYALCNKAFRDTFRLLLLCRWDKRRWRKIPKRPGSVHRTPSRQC
# How it was run: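 CHRM1-CHO calcium-flux assay, antagonist mode. Cells were seeded 18 h, dye-loaded 1 h at 37 C and given compound for 5 min at RT, then acetylcholine was added at 50nM. FDSS fluorescence was read 3 min; 15 concentrations, three runs.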
# [12] = target: Muscarinic acetylcholine receptor M1 (Homo sapiens) (UniProt P11229); assay: Cholinergic receptor muscarinic 1 (CHRM1) small molecule agonists, cell-based qHTS assay (AID 1963589); further: nearly all actives have a fitted effect of over 35% in size
# How it was run: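 Stable CHRM1-CHO cells (human receptor) were incubated 18 h, dye-loaded for 1 h at 37 C and exposed to test compounds for agonist activity, with calcium-dependent fluorescence followed kinetically.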
# [13] = cAMP Responsive Elements (CRE) small molecule agonists, cell-based qHTS assay (AID 1963590)
# How it was run: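 FRET-based beta-lactamase readout (LiveBLAzer B/G, 2 h RT) quantified CRE activation in HEK 293T CRE-bla cells after 3 h treatment with DMSO-dissolved compounds.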
# [14] = cAMP Responsive Elements (CRE) small molecule antagonists, cell-based qHTS assay (AID 1963591; active means well fitted inhibition curve with a large enough effect in the signal ratio in the repeat runs, not every such curve was filed as active; the % refers to the signal ratio)
# How it was run: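 qHTS in CRE-bla HEK 293T cells: compound in DMSO, then 0.25 uM NKH477 (final), 3 h at 37 °C/5% CO2; beta-lactamase FRET read-out after 2 h substrate incubation.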
# [15] = target: Beta-2 adrenergic receptor (Homo sapiens) (UniProt P07550); assay: Adrenergic beta2 receptor (ADRB2) small molecule agonists, cell-based qHTS assay (AID 1963593);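 further: CHO cells stably overexpressing human ADRB2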
# Chain of Beta-2 adrenergic receptor (Homo sapiens) (P07550 whole entry, looked up): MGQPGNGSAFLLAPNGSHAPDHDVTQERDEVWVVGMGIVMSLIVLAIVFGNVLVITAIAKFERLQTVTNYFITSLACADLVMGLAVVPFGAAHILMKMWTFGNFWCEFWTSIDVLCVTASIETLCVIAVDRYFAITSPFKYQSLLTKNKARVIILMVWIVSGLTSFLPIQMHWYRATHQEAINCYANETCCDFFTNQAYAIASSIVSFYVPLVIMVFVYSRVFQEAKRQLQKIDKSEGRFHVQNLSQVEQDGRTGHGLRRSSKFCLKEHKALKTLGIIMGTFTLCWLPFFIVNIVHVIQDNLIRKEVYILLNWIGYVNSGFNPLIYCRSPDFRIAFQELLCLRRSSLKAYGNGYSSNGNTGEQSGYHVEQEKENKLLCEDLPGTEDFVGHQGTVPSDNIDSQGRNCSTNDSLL
# How it was run: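 CHO cells stably over-expressing ADRB2 were plated overnight at 37C, then dosed with compounds plus a stimulation mix containing 100uM IBMX and 25uM Ro-20-1724 for 0.5hr at room temperature. cAMP was measured by HTRF competition, 1hr.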
# [16] = target: D(2) dopamine receptor (Homo sapiens) (UniProt P14416); assay: Dopamine D2 receptor (DRD2) small molecule agonists, cell-based qHTS assay (AID 1963594); further: nearly all actives have a fitted effect of over 35% in size
# Chain of D(2) dopamine receptor (Homo sapiens) (P14416 whole entry, looked up): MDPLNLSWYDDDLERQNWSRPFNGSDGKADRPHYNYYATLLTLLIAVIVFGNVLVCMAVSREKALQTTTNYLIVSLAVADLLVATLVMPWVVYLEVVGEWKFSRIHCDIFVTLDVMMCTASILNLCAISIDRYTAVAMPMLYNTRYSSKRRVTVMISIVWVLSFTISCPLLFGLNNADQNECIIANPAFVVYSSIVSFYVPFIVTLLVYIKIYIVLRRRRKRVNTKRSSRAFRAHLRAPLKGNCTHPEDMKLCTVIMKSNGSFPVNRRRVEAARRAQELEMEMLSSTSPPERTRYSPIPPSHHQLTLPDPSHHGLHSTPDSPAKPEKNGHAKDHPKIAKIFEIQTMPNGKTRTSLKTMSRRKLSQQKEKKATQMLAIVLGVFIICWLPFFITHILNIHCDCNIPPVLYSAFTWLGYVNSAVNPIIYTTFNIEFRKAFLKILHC
# How it was run: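 HEK293 cells stably expressing human DRD2, pre-treated with PDE inhibitor Ro20-1724 (0.1 mM final) and compound 10 min at room temperature, then stimulated with NKH477 (200nM […]) for 30 min. cAMP read by HTRF (665/620 nm).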
# [17] = target: D(2) dopamine receptor (Homo sapiens) (UniProt P14416); assay: Dopamine D2 receptor (DRD2) small molecule antagonists, cell-based qHTS assay (AID 1963595; active means well fitted inhibition curve with a large enough effect in the signal ratio in the repeat runs, with a control signal flat; the % refers to the signal ratio)
# How it was run: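 In this cell-based antagonist screen, compounds act for 10 min at room temperature before a 30 min challenge with 12 nM quinpirole and 200 nM NKH477. cAMP is quantified by HTRF competition in DRD2-HEK293 cells containing 0.1 mM Ro20-1724.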
# [18] = p53 small molecule agonists, cell-based qHTS assay with human liver microsomes: qHTS cell viability counter screen (AID 1963579); further: nearly all actives have a fitted effect of over 45% in size
# How it was run: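 Luminescent CellTiter-Glo read-out, 30 min at room temperature, gauged cytotoxicity in p53RE-bla cells exposed 16 h at 37 C to DMSO-dissolved compounds with metabolic activation by human liver microsomes and NADPH, each 0.5 mg/mL final.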
# [19] = p53 small molecule agonists, cell-based qHTS assay: qHTS cell viability counter screen (AID 1963581); further: nearly all actives have a fitted effect of over 45% in size; further: potency means the concentration at half of the fitted maximal effect
# How it was run: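 Compounds are pinned onto HCT-116 p53RE-bla cells and left 16 h at 37 C. Following the reporter FRET read, ATP is quantified by CellTiter-Glo luminescence after 30 min at room temperature.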
# [20] = target: Beta-2 adrenergic receptor (Homo sapiens) (UniProt P07550); assay: Adrenergic beta2 receptor (ADRB2) small molecule antagonists, cell-based qHTS assay (AID 1963592); further: series mostly up to about 92 µM; nearly all actives have a fitted effect of over 50% in size
# How it was run: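 Cells (CHO, stable ADRB2 overexpression) incubated 18-20hr at 37C; compounds added from DMSO; agonist mix (1nM isoproterenol, 100uM IBMX, 25uM Ro-20-1724) added; 0.5hr RT; d2-cAMP and anti-cAMP-cryptate added; 1hr RT; 665/615 nm read.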
SMILES,Potency [1],Potency [2],Potency [3],Potency [4],Potency [5],Potency [6],Potency [7],Potency [8],Potency [9],Potency [10],Potency [11],Potency [12],Potency [13],Potency [14],Potency [15],Potency [16],Potency [17],Potency [18],Potency [19],Potency [20]
c1ccc(OCCOc2ccccc2)cc1,inactive,inactive,inactive,inactive,inactive,inactive,inactive,inactive,inactive,inactive,inactive,inactive,inactive,inactive,inactive,inactive,inactive,–,–,–
C=CC[N+](C)(C)CC=C,inactive,–,inactive,inactive,inactive,inactive,inactive,inactive,inactive,inactive,inactive,inactive,inactive,inactive,inactive,inactive,inactive,inactive,inactive,inactive
Cc1ccc2c(c1)C(=O)OC2=O,inactive,–,inactive,inactive,inactive,inactive,inactive,inactive,inactive,inactive,inactive,inactive,inactive,inactive,inactive,inactive,–,inactive,inactive,inactive
CCCCCCCC=O,inactive,inactive,inactive,inactive,inactive,inactive,–,inactive,inactive,inactive,inactive,inactive,inactive,inactive,inactive,inactive,inactive,inactive,inactive,inactive
c1ccc2c(c1)Cc1ccccc1-2,inactive,inactive,–,inactive,–,inactive,inactive,inactive,inactive,inactive,inactive,inactive,inactive,inactive,–,inactive,inactive,inactive,–,inactive
O=C(O)CCC(=O)O,inactive,inactive,inactive,inactive,–,–,inactive,–,inactive,inactive,inactive,inactive,inactive,inactive,inactive,inactive,inactive,inactive,42.1 µM (active) and inactive,inactive
C=CC(=O)NC(C)(C)CS(=O)(=O)O,inactive,inactive,inactive,inactive,inactive,–,inactive,inactive,inactive,inactive,inactive,inactive,inactive,inactive,inactive,inactive,–,inactive,inactive,inactive
CNC(=O)Oc1ccc2c(c1)[C@]1(C)CCN(C)[C@@H]1N2C,inactive,inactive,inactive,inactive,–,–,inactive,inactive,–,–,–,–,inactive,inactive,inactive,inactive,inactive,inactive,–,inactive
NS(=O)(=O)O,inactive,–,inactive,inactive,inactive,inactive,inactive,inactive,inactive,inactive,inactive,inactive,inactive,inactive,inactive,inactive,inactive,inactive,inactive,inactive
Cn1cc[nH]c1=S,54.4 µM (active) and inactive,27.3 µM (active) and inactive,inactive,inactive,–,–,–,–,–,–,–,–,inactive,inactive,inactive,inactive,inactive,–,–,inactive
CC(=O)OCC(COC(C)=O)OC(C)=O,inactive,inactive,inactive,inactive,–,–,inactive,–,–,–,–,–,inactive,inactive,inactive,inactive,inactive,inactive,inactive,–
CC(C)=CCO,inactive,inactive,inactive,inactive,inactive,inactive,inactive,inactive,inactive,inactive,inactive,inactive,inactive,inactive,inactive,inactive,inactive,inactive,–,inactive
CN(C)CCCN,inactive,inactive,inactive,inactive,inactive,inactive,inactive,inactive,inactive,inactive,inactive,inactive,inactive,inactive,inactive,inactive,inactive,inactive,–,inactive
CCCCCCCCCCN,inactive,inactive,inactive,–,inactive,inactive,inactive,inactive,inactive,inactive,inactive,inactive,inactive,inactive,inactive,–,–,inactive,–,inactive
CC(C)(C)[C@@H](O)[C@@H](Cc1ccc(Cl)cc1)n1cncn1,inactive,–,inactive,inactive,inactive,inactive,inactive,inactive,inactive,inactive,inactive,inactive,inactive,inactive,inactive,inactive,inactive,inactive,inactive,inactive
CCCCC1(COC(=O)CCC(=O)O)C(=O)N(c2ccccc2)N(c2ccccc2)C1=O,inactive,inactive,inactive,inactive,inactive,–,inactive,inactive,inactive,inactive,inactive,inactive,inactive,inactive,inactive,inactive,inactive,inactive,inactive,inactive

# Source: PubChem BioAssay (Tox21)
